# Measured values: PMC11006913
# Substitutions are numbered along the chain they refer to.
# How the values were obtained:
# Assay in all cases: PBM; 200 nM protein, PBS
# Details in all cases: dsDNA, one strand shown
# SIX6 [1] = target: T1, SIX6 (Homo sapiens, UniProt O95475 114-200, L167I)
# T1 sequence: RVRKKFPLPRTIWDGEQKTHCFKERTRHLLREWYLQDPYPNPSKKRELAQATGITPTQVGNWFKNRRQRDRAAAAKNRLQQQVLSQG
# SIX6 [2] = target: T2, SIX6 (Homo sapiens, UniProt O95475 114-200, T165P)
# T2 sequence: T1 sequence with T52P, I54L
# SIX6 [3] = target: T3, SIX6 (Homo sapiens, UniProt O95475 114-200, L167M)
# T3 sequence: T1 sequence with I54M
# SIX6 [4] = target: T4, SIX6 (Homo sapiens, UniProt O95475 114-200, T165G)
# T4 sequence: T1 sequence with T52G, I54L
# SIX6 [5] = target: T5, SIX6 (Homo sapiens, UniProt O95475 114-200, T139Q)
# T5 sequence: T1 sequence with T26Q, I54L
# HOXC10 = HOXC10 (Homo sapiens, UniProt Q9NYD6 254-340, K271E)
# HOXC10, sequence (Q9NYD6 254-340 K271E): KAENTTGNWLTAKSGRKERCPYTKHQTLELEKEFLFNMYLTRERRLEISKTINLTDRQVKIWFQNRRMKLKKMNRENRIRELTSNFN
# SIX6 [6] = target: T6, SIX6 (Homo sapiens, UniProt O95475 114-200, L167V)
# T6 sequence: T1 sequence with I54V
# SIX6 [7] = target: T7, SIX6 (Homo sapiens, UniProt O95475 114-200, T165I)
# T7 sequence: T1 sequence with T52I, I54L
# CRX [8] = target: CRX (Homo sapiens, UniProt O43186 26-111)
# CRX (Homo sapiens, UniProt O43186 26-111), sequence (O43186 26-111): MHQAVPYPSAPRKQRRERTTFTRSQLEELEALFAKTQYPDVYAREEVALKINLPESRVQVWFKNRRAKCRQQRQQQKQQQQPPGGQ
# CRX [9] = target: CRX (Homo sapiens, UniProt O43186 26-111, E42D)
# CRX (Homo sapiens, UniProt O43186 26-111, E42D), sequence (O43186 26-111 E42D): as the sequence (O43186 26-111) above, with E17D counted along it
# CRX [10] = target: CRX (Homo sapiens, UniProt O43186 26-111, R41L)
# CRX (Homo sapiens, UniProt O43186 26-111, R41L), sequence (O43186 26-111 R41L): as the sequence (O43186 26-111) above, with R16L counted along it
# NKX2-6 [11] = target: T8, NKX2-6 (Homo sapiens, UniProt A6NCS4 118-204)
# T8 sequence: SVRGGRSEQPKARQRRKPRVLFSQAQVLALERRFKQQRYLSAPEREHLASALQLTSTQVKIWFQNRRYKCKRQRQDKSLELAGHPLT
# NKX2-6 [12] = target: T9, NKX2-6 (Homo sapiens, UniProt A6NCS4 118-204, F151L)
# T9 sequence: T8 sequence with F34L
# NKX3-2 [13] = target: NKX3-2 (Homo sapiens, UniProt P78367 192-278, P234S)
# NKX3-2 (Homo sapiens, UniProt P78367 192-278, P234S), sequence (P78367 192-278 P234S): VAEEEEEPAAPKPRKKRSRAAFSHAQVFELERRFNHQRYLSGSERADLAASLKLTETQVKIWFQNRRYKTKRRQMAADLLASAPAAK
# NKX3-2 [14] = target: NKX3-2 (Homo sapiens, UniProt P78367 192-278)
# NKX3-2 (Homo sapiens, UniProt P78367 192-278), sequence (P78367 192-278): as the sequence (P78367 192-278 P234S) above, with S43P counted along it
# HOXB9 [15] = target: HOXB9 (Homo sapiens, UniProt P17482 171-250, T197M)
# HOXB9 (Homo sapiens, UniProt P17482 171-250, T197M), sequence (P17482 171-250 T197M): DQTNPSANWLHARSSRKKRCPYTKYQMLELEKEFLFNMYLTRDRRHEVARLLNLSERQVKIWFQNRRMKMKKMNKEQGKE
# HOXB9 [16] = target: HOXB9 (Homo sapiens, UniProt P17482 171-250)
# HOXB9 (Homo sapiens, UniProt P17482 171-250), sequence (P17482 171-250): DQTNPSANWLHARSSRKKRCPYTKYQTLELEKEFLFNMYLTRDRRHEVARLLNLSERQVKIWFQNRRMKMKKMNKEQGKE
# HOXB9 [17] = target: HOXB9 (Homo sapiens, UniProt P17482 171-250, R186Q)
# HOXB9 (Homo sapiens, UniProt P17482 171-250, R186Q), sequence (P17482 171-250 R186Q): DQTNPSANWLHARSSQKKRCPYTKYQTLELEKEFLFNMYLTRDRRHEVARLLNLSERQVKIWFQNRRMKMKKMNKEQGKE
sequence,measurement,setting,value
CGCACGCC,binding signal,SIX6 [1],"8.9 upbm affinity estimate (log intensity, higher = more binding, comparable within an allelic series)"
same,binding signal,SIX6 [2],"8.83 upbm affinity estimate (log intensity, higher = more binding, comparable within an allelic series)"
same,binding signal,SIX6 [3],"9.01 upbm affinity estimate (log intensity, higher = more binding, comparable within an allelic series)"
same,binding signal,SIX6 [4],"8.9 upbm affinity estimate (log intensity, higher = more binding, comparable within an allelic series)"
same,binding signal,SIX6 [5],"8.93 upbm affinity estimate (log intensity, higher = more binding, comparable within an allelic series)"
same,binding signal,HOXC10,"10 upbm affinity estimate (log intensity, higher = more binding, comparable within an allelic series)"
same,binding signal,SIX6 [6],"8.9 upbm affinity estimate (log intensity, higher = more binding, comparable within an allelic series)"
same,binding signal,SIX6 [7],"8.9 upbm affinity estimate (log intensity, higher = more binding, comparable within an allelic series)"
ACCGTCCG,binding signal,CRX [8],"8.31 upbm affinity estimate (log intensity, higher = more binding, comparable within an allelic series)"
same,binding signal,CRX [9],"8.44 upbm affinity estimate (log intensity, higher = more binding, comparable within an allelic series)"
same,binding signal,CRX [10],"8.35 upbm affinity estimate (log intensity, higher = more binding, comparable within an allelic series)"
GCCGTCGC,binding signal,CRX [8],"8.32 upbm affinity estimate (log intensity, higher = more binding, comparable within an allelic series)"
same,binding signal,CRX [9],"8.21 upbm affinity estimate (log intensity, higher = more binding, comparable within an allelic series)"
same,binding signal,CRX [10],"8.17 upbm affinity estimate (log intensity, higher = more binding, comparable within an allelic series)"
GTCCTGCA,binding signal,NKX2-6 [11],"9.59 upbm affinity estimate (log intensity, higher = more binding, comparable within an allelic series)"
same,binding signal,NKX2-6 [12],"9.4 upbm affinity estimate (log intensity, higher = more binding, comparable within an allelic series)"
CCGCCCCC,binding signal,NKX3-2 [13],"10.4 upbm affinity estimate (log intensity, higher = more binding, comparable within an allelic series)"
same,binding signal,NKX3-2 [14],"10.4 upbm affinity estimate (log intensity, higher = more binding, comparable within an allelic series)"
GCAGGCGC,binding signal,HOXC10,"9.87 upbm affinity estimate (log intensity, higher = more binding, comparable within an allelic series)"
AATAATTG,binding signal,HOXB9 [15],"9.89 upbm affinity estimate (log intensity, higher = more binding, comparable within an allelic series)"
same,binding signal,HOXB9 [16],"11.3 upbm affinity estimate (log intensity, higher = more binding, comparable within an allelic series)"
same,binding signal,HOXB9 [17],"11.1 upbm affinity estimate (log intensity, higher = more binding, comparable within an allelic series)"
CAGCCAGG,binding signal,SIX6 [1],"9.07 upbm affinity estimate (log intensity, higher = more binding, comparable within an allelic series)"
same,binding signal,SIX6 [2],"8.91 upbm affinity estimate (log intensity, higher = more binding, comparable within an allelic series)"
same,binding signal,SIX6 [3],"9.02 upbm affinity estimate (log intensity, higher = more binding, comparable within an allelic series)"
same,binding signal,SIX6 [4],"9.14 upbm affinity estimate (log intensity, higher = more binding, comparable within an allelic series)"
same,binding signal,SIX6 [5],"9.1 upbm affinity estimate (log intensity, higher = more binding, comparable within an allelic series)"
same,binding signal,SIX6 [6],"9.01 upbm affinity estimate (log intensity, higher = more binding, comparable within an allelic series)"
same,binding signal,SIX6 [7],"8.99 upbm affinity estimate (log intensity, higher = more binding, comparable within an allelic series)"
CAGGCGCC,binding signal,SIX6 [1],"8.87 upbm affinity estimate (log intensity, higher = more binding, comparable within an allelic series)"
same,binding signal,SIX6 [2],"8.98 upbm affinity estimate (log intensity, higher = more binding, comparable within an allelic series)"
same,binding signal,SIX6 [3],"8.93 upbm affinity estimate (log intensity, higher = more binding, comparable within an allelic series)"
same,binding signal,SIX6 [4],"8.8 upbm affinity estimate (log intensity, higher = more binding, comparable within an allelic series)"
same,binding signal,SIX6 [5],"8.84 upbm affinity estimate (log intensity, higher = more binding, comparable within an allelic series)"
same,binding signal,SIX6 [6],"8.89 upbm affinity estimate (log intensity, higher = more binding, comparable within an allelic series)"
same,binding signal,SIX6 [7],"8.87 upbm affinity estimate (log intensity, higher = more binding, comparable within an allelic series)"
AATTATTA,binding signal,HOXB9 [15],"10.1 upbm affinity estimate (log intensity, higher = more binding, comparable within an allelic series)"
CGGCTAGC,binding signal,HOXC10,"10 upbm affinity estimate (log intensity, higher = more binding, comparable within an allelic series)"
AGAGGACC,binding signal,NKX3-2 [13],"11.8 upbm affinity estimate (log intensity, higher = more binding, comparable within an allelic series)"
same,binding signal,NKX3-2 [14],"11.8 upbm affinity estimate (log intensity, higher = more binding, comparable within an allelic series)"
CGCCTAGC,binding signal,NKX3-2 [13],"10.6 upbm affinity estimate (log intensity, higher = more binding, comparable within an allelic series)"
same,binding signal,NKX3-2 [14],"10.6 upbm affinity estimate (log intensity, higher = more binding, comparable within an allelic series)"
AGAGCTCT,binding signal,HOXC10,"10.1 upbm affinity estimate (log intensity, higher = more binding, comparable within an allelic series)"
CACCCGGC,binding signal,NKX2-6 [11],"9.18 upbm affinity estimate (log intensity, higher = more binding, comparable within an allelic series)"
same,binding signal,NKX2-6 [12],"9.14 upbm affinity estimate (log intensity, higher = more binding, comparable within an allelic series)"
CAGCTCGG,binding signal,NKX2-6 [11],"8.88 upbm affinity estimate (log intensity, higher = more binding, comparable within an allelic series)"
same,binding signal,NKX2-6 [12],"9.23 upbm affinity estimate (log intensity, higher = more binding, comparable within an allelic series)"
CTGCCAGC,binding signal,NKX2-6 [11],"9.39 upbm affinity estimate (log intensity, higher = more binding, comparable within an allelic series)"
same,binding signal,NKX2-6 [12],"9.37 upbm affinity estimate (log intensity, higher = more binding, comparable within an allelic series)"
